Screening results (PubChem)
TTR transcr act: TTR transcription activators in neuroblastoma reporter cells, primary screen, cell-based, luminescence, SH-SY5Y, TTR promoter Gaussia luciferase; 100% = recombinant luciferase protein wells; activation, % at 16.7 µM; actives 1.3% (n = 92,000); AID 1117267, 2014;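 active = activation above the mean of all tested compounds plus 3 SD, cut at about 9.5% in these data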;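 also: cells exposed to compounds for one day before reading; 0% = median of all test compound wells on the plate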
HuH7 TTR inh: TTR promoter reporter inhibitors in hepatoma cells, counter-screen for TTR transcription activator project, cell-based, luminescence, HuH7 hepatoma | actives 4% (n = 1,100) | inhibition, % at 16.7 µM | HuH7 TTR promoter-Gaussia luciferase reporter | shares compounds with TTR transcr act | AID 1117279, 2014;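 active = average inhibition above the solvent-only control wells' mean plus 3 SD, cut at about 15% in these data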;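 also: 0% = cells with DMSO only and 100% = cells with inhibitor control FD; inhibitors lower well luminescence so higher value means more inhibition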
TTR act confirm: TTR transcription activators, retest, confirmation, cell-based, luminescence, SH-SY5Y, triplicate | 1,100 tested, under 10 active | activation, % at 16.7 µM | SHSY5Y TTR promoter Gaussia luciferase; 100% = purified Lucia enzyme wells, no cells | AID 1117280, 2014 | shares compounds with TTR transcr act;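 active = mean activation above a set limit taken from the earlier primary screen, cut at about 11% in these data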;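 also: 0% = DMSO-treated cells and 100% = recombinant Lucia luciferase without cells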
An asterisk follows results filed as active. The sample as a whole holds a higher share of hits than the screen did.

How did NC(=O)c1oc2ccccc2c1NC(=O)c1nc2ccccc2s1 do in these assays?
TTR transcr act: -1

What do the screens show for `Clc1ccc(C2Nc3cccc4cccc(c34)N2)cc1Cl`?
TTR transcr act: 9.8*; HuH7 TTR inh: 5; TTR act confirm: -1

Results for CCOc1ccccc1-c1nc(C(N)=O)c2[nH]c(=O)n(-c3ccc(F)cc3)c2n1 ?
TTR transcr act: 1

How did COc1ccc(/C=C(\C#N)C(=O)Nc2cc(C)c(Cl)cc2OC)cc1O do in these assays?
TTR transcr act: 12*; HuH7 TTR inh: -4; TTR act confirm: 0

How did Cn1cccc1[C@]1(O)C(=O)Nc2ccc(F)cc21 do in these assays?
TTR transcr act: 3

Results for Cc1ccc(OCC(=O)NC(=S)Nc2ccc(Br)cn2)cc1 ?
TTR transcr act: 20*; HuH7 TTR inh: -10; TTR act confirm: -1

How did CN(C(=O)[C@@H](C1CC1)[C@@H](O)c1ccc2ccccc2c1)c1ccccc1 do in these assays?
TTR transcr act: -1

What do the screens show for `CCOc1cc(CNCCCN2CCOCC2)ccc1OCC(=O)NC(C)(C)C`?
TTR transcr act: 1

Results for Cc1ccnc2nc(C(=O)Nc3nc4ccccc4s3)nn12 ?
TTR transcr act: 5

Results for COc1ccc(Cn2ccc3ccc(-c4ccc5ccn(C(=O)C6CCCCC6)c5c4)cc32)cc1 ?
TTR transcr act: -1

What do the screens show for `CCCN1Cc2cccc(C(=O)N3CCN(c4ccc(F)cc4)CC3)c2C1=O`?
TTR transcr act: -2

Results for COC(=O)c1cc(S(=O)(=O)NC2CCCCC2)cn1C ?
TTR transcr act: 0

What do the screens show for `Cc1ccc(N(CC(=O)NCc2ccc(F)cc2)C(=O)c2csnn2)cc1C`?
TTR transcr act: 11*; HuH7 TTR inh: -16; TTR act confirm: 0

How did Cc1ccc2c(c1)C1CS(=O)(=O)N(Cc3ccccc3)C(=O)N1C2 (centres undefined) do in these assays?
TTR transcr act: 1

What do the screens show for `C[C@H](CO)N1C[C@H](C)[C@@H](CN(C)S(=O)(=O)c2ccccc2)OCc2cn(nn2)CCCC1=O`?
TTR transcr act: -2

What do the screens show for `CC(=O)c1cc(-c2ccc(S(C)(=O)=O)cc2)c(=O)n2c1CCC2`?
TTR transcr act: 3

How did CCC[C@H]1[C@@H](NC(=O)c2ccc(N(C)C)cc2)CC[C@@]23CCCN2C(=O)CCC[C@@H]13 do in these assays?
TTR transcr act: 0

Results for CC(O)C(=O)N/N=C/c1cccc2ccccc12 (centres undefined) ?
TTR transcr act: -1

What do the screens show for `Nc1[nH]c(C(=O)c2ccccc2)c(-c2cccnc2)c1C(=O)NCCc1c[nH]c2ccccc12`?
TTR transcr act: -1

What do the screens show for `CCCOc1ccc(C(C)=O)cc1Cc1c(O)nc(SC)[nH]c1=O`?
TTR transcr act: -2

Results for COCCNC(=O)C1Cc2c(-c3ccc(NC(C)=O)cc3)ccnc2O1 (centres undefined) ?
TTR transcr act: -1

What do the screens show for `CC(C)NCCOCCOc1ccc(Cl)cc1Br`?
TTR transcr act: 0

Results for O=S(=O)(CC1NCCc2ccccc21)NCc1ccc(F)cc1 (centres undefined) ?
TTR transcr act: 1

How did Cc1cccc(N2CCN(S(=O)(=O)c3ccc4c(c3)CCN4C(=O)CCC(=O)O)CC2)c1C do in these assays?
TTR transcr act: 1

What do the screens show for `CC1CC(C)CN(C(=O)c2cccc(NC(=O)CC3SC(N4CCCCC4)=NC3=O)c2)C1` (centres undefined)?
TTR transcr act: 4

Results for O=C(CNC(=O)c1ccccc1)NCC(=O)OCC(=O)c1ccccc1Cl ?
TTR transcr act: 2

What do the screens show for `COC(=O)[C@]12C[C@H](CC(=O)NCCCCc3ccccc3)C(=O)N(Cc3cccc4ccccc34)C1=C[C@H](COCc1ccccc1)O[C@@H]2C`?
TTR transcr act: -1

How did C[C@@]12C(=O)N(CCO)CC(=O)N1[C@H](/C=C/c1ccccc1)[C@@H]1C(=O)N(c3ccccc3)C(=O)[C@@H]12 do in these assays?
TTR transcr act: 23*; HuH7 TTR inh: -3; TTR act confirm: 0

Results for COc1ccc2c(C(c3ccccc3O)C3CCCN3S(=O)(=O)c3ccc(C)cc3)cn(C)c2c1 (centres undefined) ?
TTR transcr act: -2

What do the screens show for `CC(=O)N1c2ccccc2NC2=C(C(=O)CCC2)C1c1cccnc1` (centres undefined)?
TTR transcr act: -1

How did Cc1ccc(/C=N/NC(=O)c2csc(C)c2)o1 do in these assays?
TTR transcr act: 23*; HuH7 TTR inh: 16*; TTR act confirm: -2

What do the screens show for `CCCC1CCC2(CC1)CCC2OC(=O)Nc1cc(C)cc(C)c1` (centres undefined)?
TTR transcr act: 3

Results for CCOC(=O)C(Cc1ccccc1)NC(=O)CNC(=O)CNC(=O)OCc1ccccc1 (centres undefined) ?
TTR transcr act: 3

How did O=C(Cc1ccc(Cl)cc1)Nc1cccc(-c2nnc(-c3ccco3)o2)c1 do in these assays?
TTR transcr act: 0

What do the screens show for `O=C(COc1c(Cl)cc(Cl)cc1Cl)N/N=C/c1ccc[nH]1`?
TTR transcr act: 9

How did COc1ccc(NC(=O)OCCN2CCCC23CCC(c2ccccc2)CC3)cc1 (centres undefined) do in these assays?
TTR transcr act: -2

Results for O=C(NCc1ccco1)c1cc2n(n1)C(C(F)(F)F)CC(c1ccc(Cl)c(Cl)c1)N2 (centres undefined) ?
TTR transcr act: -1

How did CCC[C@H]1[C@@H](OC(=O)NCc2cccs2)CC[C@@]23CCCN2C(=O)CCC[C@@H]13 do in these assays?
TTR transcr act: 1

What do the screens show for `CCN1C(=O)[C@H]2[C@@H](c3ccc(C)cc3)N[C@]3(CCCN(CCC(C)C)C3=O)[C@H]2C1=O`?
TTR transcr act: 20*; HuH7 TTR inh: -5; TTR act confirm: 0

How did Nc1nc(SCCO)[nH]c(=O)c1NC(=O)c1ccccc1F do in these assays?
TTR transcr act: 20*; HuH7 TTR inh: -12; TTR act confirm: 0

Results for CCCCNC(=O)C1(C)CCC(=O)N1CC(F)(F)F (centres undefined) ?
TTR transcr act: 0

Results for CCCC[C@H]1C2CC(OC(=O)Nc3ccc(C)cc3)C(C2)[C@H]2CCCCN21 (some centres undefined) ?
TTR transcr act: 6

What do the screens show for `COc1ccc(CC(=O)c2ccc(OC)c(OC)c2)cc1`?
TTR transcr act: 1

How did COC(=O)[C@H](CC1(c2cn(S(=O)(=O)CC[Si](C)(C)C)c3ccccc23)C(=O)Nc2ccccc21)NC(=O)OC(C)(C)C (some centres undefined) do in these assays?
TTR transcr act: -1

What do the screens show for `COC(=O)[C@@]12CCCCN1[C@H](c1ccc(SC3CCCCC3)cc1)[C@@H]1C(=O)N(C)C(=O)[C@@H]12`?
TTR transcr act: 17*; HuH7 TTR inh: 7; TTR act confirm: -1
